In the library only some 1.1% were active in any assay of this set; here they are far more common.
NPSR antagonist – neuropeptide S receptor (human) antagonism, cAMP | Q6W5P4 | CHO-NPSR cells, cAMP TR-FRET, antagonist mode | Potency, µM (highest dose often 38.3 µM), for the others: at the highest dose activity change, negative = inhibition, actives largely listed as inhibitors | hit rate 1% among 220,000; also: potency is read from the fitted curve at half-maximal effect; % is scaled to controls: 0 for no effect and ±100 for the full control effect; nearly all actives have a fitted effect of over 50% in size
Target sequence (Q6W5P4 whole entry, looked up): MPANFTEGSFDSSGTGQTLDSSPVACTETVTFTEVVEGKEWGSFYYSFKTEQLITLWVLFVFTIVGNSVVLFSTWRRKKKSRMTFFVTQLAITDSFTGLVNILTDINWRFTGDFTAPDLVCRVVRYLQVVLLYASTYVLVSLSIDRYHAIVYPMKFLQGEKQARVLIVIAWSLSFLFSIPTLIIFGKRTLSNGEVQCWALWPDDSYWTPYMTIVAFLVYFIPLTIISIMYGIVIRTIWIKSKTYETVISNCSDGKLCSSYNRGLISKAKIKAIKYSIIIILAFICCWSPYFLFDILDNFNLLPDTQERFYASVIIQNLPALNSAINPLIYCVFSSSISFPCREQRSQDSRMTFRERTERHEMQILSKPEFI
HttQ103 aggreg – reduces HttQ103-GFP aggregates in PC12 cells; PC12 HttQ103-GFP aggregates, Acumen cytometry, 40 h; Potency, µM (top dose mostly 46.1 µM), for inactives: at the top dose activity change, negative = inhibition, actives largely listed as inhibitors; hit rate 1.1% among 220,000; also: potency is read from the fitted curve at half-maximal effect; % is scaled to controls: 0 for no effect and ±100 for the full control effect; nearly all actives have a fitted effect of over 60% in size
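Quantitative HTS on tebufenozide-induced (100 nM) PC12 cells stably expressing polyQ103 Huntingtin exon 1–GFP. Reduction of bright GFP aggregates, detected by laser scanning cytometry after lysis, identified actives across the titration.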
mIDH1 inhibitor – human IDH1 R132H inhibition; hit rate 0.093% among 390,000; AID 602179; Potency, µM (doses to about 76.6 µM), for the others: at the highest dose activity change, negative = inhibition, actives largely listed as inhibitors; IDH1-R132H enzyme, NADPH consumption, diaphorase/resazurin fluorescence; also: potency is read from the fitted curve at half-maximal effect; % is scaled to controls: 0 for no effect and ±100 for the full control effect; nearly all actives have a fitted effect of over 65% in size
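IDH1-R132H (0.5 ug/mL dispensed) in pH 7.5 Tris buffer was preincubated 30 min with compound, then given a substrate mix of 0.016 mM NADPH and 2 mM alpha-KG for 80 min at room temperature; remaining NADPH was read by diaphorase/resazurin fluorescence.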
HTT ATP protect – Huntington cell model cytoprotection by ATP luminescence. PC12 HTT-Q103 induced, cytoprotection, ATP luminescence, 40 h. Potency, µM (series often up to 56.4 µM), for the others: cytoprotection (ATP increase), hits mostly activators. hit rate 0.14% among 230,000; also: potency is read from the fitted curve at half-maximal effect; % of control where 0% means no effect; nearly all actives have a fitted effect of over 45% in size
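PC12 cells with ecdysone-inducible HTT exon 1 Q103-GFP, induced with 100 nM tebufenozide and co-treated with library compounds in a dose series (1536-well, 1500 cells/well). Cytoprotection read as ATP content by ATPlite luminescence.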
A-T KAP1 phos – candidate therapy for ataxia-telangiectasia; F2112 A-T fibroblasts, KAP-1 phosphorylation AlphaLISA; neocarzinostatin DNA damage 30 min before lysis; Potency, µM (doses to about 57.5 µM), inactives show at the highest dose activation, usual class: activators; hit rate 0.19% among 320,000; also: potency is read from the fitted curve at half-maximal effect; % of control where 0% means no effect; nearly all actives have a fitted effect of over 45% in size
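hTERT-immortalized A-T patient fibroblasts (F2112), 500 cells/well in OPTI-MEM, 1% FBS, got compounds for 60 min, then NCS for 30 min at 37C. Lysates were then assayed for phospho-KAP-1 by AlphaLISA (anti-pKAP1 donor, anti-KAP1 acceptor beads), 6 hr at 25C.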
Resorufin autofl – interferes with resorufin fluorescence in IDH1 counter-screen; 750 tested, under 10 active; inhibition of signal, % at 51.2 µM; Resorufin detection reagent fluorescence interference, cell-free; shares compounds with mIDH1 inhibitor;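 also: 0% = wells with normal resorufin and full inhibition = wells lacking resorufin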
IDH1 WT – inhibits human wild-type IDH1, mutant selectivity check; shares compounds with mIDH1 inhibitor; WT IDH1 enzyme, NADPH diaphorase/resazurin fluorescence; Potency, µM (highest dose often 115 µM), for inactives: at the highest dose activity change, negative = inhibition, hits mostly inhibitors; hit rate 9% among 750;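 also: potency is read from the fitted curve at half-maximal effect; 0% = full WT IDH1 enzyme control and full inhibition = no enzyme wells; nearly all actives have a fitted effect of over 55% in size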
Target sequence (O75874 whole entry, looked up): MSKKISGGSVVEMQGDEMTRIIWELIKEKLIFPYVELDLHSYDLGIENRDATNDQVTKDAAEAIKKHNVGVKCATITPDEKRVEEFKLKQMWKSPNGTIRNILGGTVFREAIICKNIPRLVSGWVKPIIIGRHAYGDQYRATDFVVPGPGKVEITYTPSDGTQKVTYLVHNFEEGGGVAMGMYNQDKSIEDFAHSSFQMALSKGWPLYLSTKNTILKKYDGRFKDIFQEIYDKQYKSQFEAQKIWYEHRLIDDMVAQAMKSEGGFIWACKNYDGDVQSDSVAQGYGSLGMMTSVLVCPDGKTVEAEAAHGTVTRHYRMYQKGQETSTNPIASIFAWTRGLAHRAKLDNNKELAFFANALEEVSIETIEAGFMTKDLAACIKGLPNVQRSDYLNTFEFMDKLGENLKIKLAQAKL
mIDH1 confirm – mutant IDH1 (human) inhibition, confirmed | shares compounds with mIDH1 inhibitor | IDH1 R132H enzyme, NADPH diaphorase/resazurin fluorescence | Potency, µM (highest dose often 76.6 µM), for inactives: top-dose activity change, negative = inhibition, hits mostly inhibitors | hit rate 83% among 750; also: potency is read from the fitted curve at half-maximal effect; nearly all actives have a fitted effect of over 50% in size
* marks the source's active call; other numbers are inactive results; u = inconclusive; x = no result shown; [ ] = remark or other dose. Calls follow the shape of the dose curve; as a rule, active = well fitted curve in the direction sought with a large enough effect; inconclusive = small, poorly fitted or top-dose-only effect, or another doubt; inactive = no such curve, though single readings can be large; an effect the other way counts as inactive or inconclusive.

SMILES	NPSR antagonist	HttQ103 aggreg	mIDH1 inhibitor	HTT ATP protect	A-T KAP1 phos	Resorufin autofl	IDH1 WT	mIDH1 confirm
CC[C@]12c3[nH]c4cc(CCC(=O)N(C)C)ccc4c3CCN1C(=O)[C@@H](CC(=O)NC/C=C(\C)CCC=C(C)C)C[C@@H]2C(=O)N1CCN(C(=O)c2ccco2)CC1	x	x	u	x	-0.4%	-10.8	-7.4%	31.6µM*
Nc1nc(SCC(=O)O)[nH]c(=O)c1N	x	x	x	-5.3%[10 µM]	x	x	x	x
COc1cc2ncc(C(=O)c3ccc(C)cc3)c(N3CCCCC3)c2cc1OC	x	x	u	x	x	-7.6	-10.6%	14.1µM*
Cc1nn(-c2ccccc2)c2nc(-c3cccs3)cc(C(=O)NN)c12	-23.8%	-23.8%	52.1µM*	-132.9%	3.4%	-4.8	1.9%	-4.5%
CCOc1ccccc1CNCc1cccn1-c1nnc(N2CCN(c3ccccc3)CC2)s1	x	x	0.9%	x	x	x	x	x
C(=N\Nc1nc2ccccc2[nH]1)/c1ccc2ncccc2c1	-31.0%	-1.4%[9.22 µM]	-5.7%	-32.4%[10 µM]	13.6%	x	x	x
CCCCCCOC1(c2ccccc2)OC(=O)c2ccccc21 (configuration not stated)	u	-2.9%	2.3%	21.7%	20.7%	x	x	x
CCc1ccc(NC(=O)c2ccc(F)c(S(=O)(=O)NCCc3ccc(OC)c(OC)c3)c2)cc1	x	x	-3.8%	x	x	x	x	x
CN(C)c1ccc(/C=C/c2ccc3ccccc3n2)cc1	5.8%[7.67 µM]	-5.0%[9.22 µM]	-3.9%	-88.5%[10 µM]	29.7%	x	x	x
CCOC(=O)c1cc(-c2cccs2)nc2c1c(C)nn2-c1ccccn1	-44.0%	0.5%	14.7µM*	-49.7%	-8.9%	-1.6	0.8%	20µM*
COCCn1c(SCC(=O)N2CCc3ccccc3C2)nc2cc(Cl)ccc2c1=O	-11.2%	-31.8%	26.1µM*	x	4.3%	-7.0	8.2%	11.2µM*
N#Cc1ccccc1Cn1cc(/C=C/[N+](=O)[O-])c2ccccc21	u	u	28.2µM*	x	6.8%	5.1	u	20µM*
COc1cccc(NC(=S)NC(=O)/C=C/c2ccc(F)cc2)c1	x	x	1.3%	x	10.3%	x	x	x
Cc1ncc(CO)c2c1Oc1nc(-c3ccccc3F)nc(SCC(=O)N(C)c3ccccc3)c1C2	x	x	52.1µM*	x	0.4%	-0.5	10.1%	u
CCCN1C(=O)c2[nH]nc(-c3cc(Cl)c(C)cc3O)c2C1c1ccc(O)c(OC)c1 (configuration not stated)	u	33.5%[9.22 µM]	26.1µM*	20.4%[10 µM]	2.5%	11.5	u	28.2µM*
CCCOc1ccc(C2c3c(-c4ccccc4O)n[nH]c3C(=O)N2Cc2ccncc2)cc1OCC (configuration not stated)	x	x	u	x	x	-4.7	u	44.7µM*
COc1ccc(C2c3c(n(C)c4ccccc34)C(=O)N2CC(=O)Nc2c(C)cc(C)cc2C)cc1 (configuration not stated)	x	x	u	x	x	-4.2	-9.9%	u
CCN(CC)S(=O)(=O)c1ccc2c(c1)N(CC(=O)Nc1ccc(Cl)cc1)C(=O)C1CCCN21 (configuration not stated)	x	x	u	x	x	3.6	-2.3%	28.2µM*
CSc1ccc(C2c3c(-c4ccccc4O)n[nH]c3C(=O)N2Cc2ccncc2)cc1 (configuration not stated)	x	x	39.8µM*	x	x	-0.2	4.2%	28.2µM*
Cc1cc(-c2ccc(N=Nc3cc(S(=O)(=O)O)c4ccccc4c3N)c(C)c2)ccc1N=Nc1cc(S(=O)(=O)O)c2ccccc2c1N	x	x	x	-79.8%	x	x	x	x
CC(C)(CC(=O)Nc1ccccc1)C(=O)O	x	x	x	4.6%[10 µM]	x	x	x	x
CCc1nnc(NS(=O)(=O)c2ccc(NC(=S)NC(=O)/C=C/c3ccc([N+](=O)[O-])cc3)cc2)s1	7.9%	4.1%[9.22 µM]	5.0%	0.0%[10 µM]	-3.0%	x	x	x
Cc1cc(C)c2c(=N)c3ccccc3n(CCCCCCCCn3c4ccccc4c(=N)c4c(C)cc(C)nc43)c2n1	x	x	52.1µM*	x	x	-9.3	1.7%	28.2µM*
Cn1c(=Nc2ccc(N3CCOCC3)cc2)ccc2ccccc21	4.1%[46.1 µM]	-1.9%	5.3%	-4.6%	4.1%	x	x	x
CC(C)(C)C(=O)[C@H]([C@@H](c1ccccc1)N1CCOCC1)N1CCOCC1	x	x	x	19.1%[10 µM]	x	x	x	x
SMILES	NPSR antagonist	HttQ103 aggreg	mIDH1 inhibitor	HTT ATP protect	A-T KAP1 phos	Resorufin autofl	IDH1 WT	mIDH1 confirm
Cc1nn(-c2ccc(N3CCCCC3)nn2)c(C)c1CCC(=O)NCc1ccc(OC(C)C)cc1	x	x	-17.8%	x	x	x	x	x
COc1ccccc1CNC(=O)Cn1c(-c2cccs2)cc2cc(F)ccc21	x	x	0.0%	x	x	x	x	x
COc1ccccc1N1CCN(c2ncnc3c2cnn3-c2cc(Cl)ccc2C)CC1	x	x	-4.8%	x	x	x	x	x
COc1cc(OC)cc(C(=O)NCc2ccc3c(c2)CCN3C(=O)c2ccccc2)c1	x	x	12.1%	x	x	x	x	x
Cc1c(C(=O)Oc2ccc(-c3cnc4ccccc4n3)cc2)cccc1[N+](=O)[O-]	u	x	u	u	1.6%	3.6	31.3%	50.1µM*
NS(=O)(=O)c1ccc(CNC(=O)c2cc(-c3cccnc3)nc3ccc(Cl)cc23)cc1	x	x	3.6%	x	12.1%	x	x	x
CCCCCC[C@@H]([C@H](C)O)n1cnc2c(N)ncnc21	x	x	x	-24.5%[1.9 µM]	x	x	x	x
Cc1ccc(C(C(=O)NC2CCCCC2)N(C(=O)Cc2c[nH]c3ccccc23)c2ccccc2C)o1 (configuration not stated)	-20.3%	-0.8%	u	4.4%[10 µM]	1.0%	2.4	9.0%	7.08µM*

Compound activity from PubChem BioAssay.
